# Screening results deposited in PubChem BioAssay by Broad Institute.
# T cruzi growth-1: T. cruzi intracellular proliferation inhibitors, primary screen, cell-based, beta-gal Tulahuen parasites, NIH3T3 host, luminescence. T. cruzi beta-gal in NIH3T3, GalScreen luminescence, 90 h. inhibition, % at 8.34 µM. 5.9% of 77,000 active. AID 624255, 2012;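 active = mean inhibition above about 93%, with at least 55% of replicates each passing it, limit read from the data, passing the limit was not always enough; inconclusive = only one of those two conditions holds; inactive = neither condition holds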
# Pf Dd2 growth: P. falciparum Dd2 growth inhibitors, primary screen, SYBR Green fluorescence, single dose replicates; 72 h; hits give low values; activity change, % at 10 µM; 2.3% of 94,000 active; AID 1159554, 2015; in the data active = activity change below about -80%; inconclusive = no clear call, values can overlap the other calls
# C diff growth: C. difficile growth inhibitors, primary screen, HTS | Clostridium difficile clinical isolate growth, OD600, 24 h; hits give low values | growth activity, negative = inhibition, % at 16 µg/mL (by protocol) | 0.25% of 86,000 active;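 active = mean growth activity at or below -80% and every replicate also at or below -80%; inconclusive = mean at or below -80% but some replicate above -80%; inactive = mean growth activity above -80%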
# T cruzi growth-2: T. cruzi intracellular proliferation inhibitors, confirmation, cell-based, NIH3T3 host, beta-gal parasite, luminescence, cherry-pick. 72% of 5,600 active. T. cruzi beta-gal in NIH3T3, GalScreen luminescence, 90 h. inhibition, % at 8.35 µM. shares compounds with T cruzi growth-1. AID 651739, 2012;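 active = mean replicate inhibition above about 95% and at least 55% of replicates individually reaching it, limit read from the data; inconclusive = only one of the two criteria is met; inactive = neither criterion is met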
# T cruzi growth-3: inhibitors of intracellular T. cruzi replication, confirmation, NIH3T3 host cells, beta-gal parasites, cherry-pick, set 2 | shares compounds with T cruzi growth-1 | inhibition, % at 2.09 µM | 21% of 5,600 active | AID 651740, 2012 | T. cruzi beta-gal in NIH3T3, GalScreen luminescence, 90 h;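 active = mean inhibition above about 95%, with at least 55% of replicates also reaching it, limit read from the data; inconclusive = meets just one of the two conditions; inactive = meets neither condition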
# 3T3 cytotox: cytotoxicity in mouse NIH/3T3 fibroblasts, confirmation, cytotoxicity control for T. cruzi proliferation inhibitor project, cell-based, cherry-pick, single point | shares compounds with T cruzi growth-1 | NIH/3T3 viability, CellTiter-Glo ATP luminescence, 90 h | cytotoxicity (signal decrease), % at 8.35 µM | 14% of 5,600 active;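 active = mean signal decrease across replicates above about 35% based on untreated-well scatter, with enough replicates individually passing, limit read from the data; inconclusive = no rule stated though some were filed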
# 3T3 cytotox 2: NIH/3T3 fibroblast cytotoxicity, confirmation, cytotoxicity control, cell-based, cherry-pick, single point, set 2. shares compounds with T cruzi growth-1. NIH/3T3 viability, CellTiter-Glo ATP luminescence, 90 h. inhibition, % at 24.9 µM. 56% of 5,600 active. AID 651744, 2012;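 active = mean loss of cell viability signal at or above a set limit, and enough replicates individually reaching it; inconclusive = meets only the mean limit or only the replicate share; inactive = meets neither condition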
# Hits are given with their value; . = inactive; ? = inconclusive; / = no result given. Only some compounds are listed: those with a hit (about 6.7% of all), similar ones and a draw of the others.
SMILES,T cruzi growth-1,Pf Dd2 growth,C diff growth,T cruzi growth-2,T cruzi growth-3,3T3 cytotox,3T3 cytotox 2
COCC(=O)N(C[C@H]1N[C@H](CO)[C@H]1c1ccc(C2=CCCC2)cc1)C(C)C,.,.,.,/,/,/,/
COc1ccccc1S(=O)(=O)N1CC[C@H]2[C@H](CO)Nc3ccc(-c4ccc(F)cc4)cc3[C@H]21,.,.,.,/,/,/,/
COc1cccc(-c2cnc3c(c2)C(=O)N([C@H](C)CO)C[C@H](C)[C@@H](CN(C)CC2CCCC2)O3)c1,/,.,/,/,/,/,/
COCC(=O)N(C)C[C@H]1Oc2ncc(C3=CCCC3)cc2C(=O)N([C@H](C)CO)C[C@H]1C,/,.,.,/,/,/,/
CCCN(C)C[C@@H]1OCc2cnnn2CCCC(=O)N([C@@H](C)CO)C[C@H]1C,.,.,.,/,/,/,/
C[C@@H]1CN([C@H](C)CO)S(=O)(=O)c2ccc(Br)cc2O[C@@H]1CN(C)S(=O)(=O)c1ccc(F)cc1,.,.,/,/,/,/,/
OC[C@@H]1[C@@H](c2ccc(-c3ccccc3F)cc2)[C@H]2CN(Cc3ccncc3)CCCCN12,103.8,.,.,.,.,.,81.5
C[C@@H]1CCCCO[C@@H](CN(C)S(=O)(=O)c2ccccc2)[C@@H](C)CN([C@H](C)CO)C(=O)c2cc(NC(=O)Nc3ccc4c(c3)OCO4)ccc2O1,.,.,.,/,/,/,/
C[C@@H]1CCCCO[C@@H](CN(C)S(=O)(=O)c2ccc(Cl)cc2)[C@@H](C)CN([C@H](C)CO)C(=O)c2cc(NC(=O)Nc3ccc(F)cc3)ccc2O1,.,.,.,/,/,/,/
O=C(NCC[C@@H]1CC[C@@H](NS(=O)(=O)c2ccc(Oc3ccccc3)cc2)[C@H](CO)O1)C1CC1,.,.,.,/,/,/,/
O=S(=O)(c1ccc(F)cc1)N1CC[C@@H]2[C@H]1c1cc(Br)ccc1N[C@@H]2CO,.,.,.,/,/,/,/
COc1ccc(NC(=O)N(C)C[C@H]2OCc3ccccc3-c3c(n(C)c4ccccc34)C(=O)N([C@H](C)CO)C[C@H]2C)c(OC)c1,.,.,.,/,/,/,/
C[C@@H]1CN([C@@H](C)CO)C(=O)c2cc(-c3ccccc3)cnc2O[C@@H]1CN(C)C(=O)c1ccccc1F,/,.,.,/,/,/,/
C/C=C/c1ccc([C@H]2[C@@H](CO)N3CCCCN(S(=O)(=O)c4cccc(C)c4)C[C@H]23)cc1,102,.,.,101,.,.,104
CC(=O)n1cc([C@H]2C=C(C(=O)N3CCCCCCC3)O[C@@H](OCCCCO)C2)c2ccccc21,/,/,.,/,/,/,/
COc1ccc(C#Cc2ccc([C@H]3[C@@H](CO)N4CCCCN(C(=O)Nc5ccc(F)cc5)C[C@@H]34)cc2)cc1,107,.,.,104,104,.,.
C[C@@H]1CCCCO[C@@H](CN(C)C(=O)Nc2ccccc2)[C@H](C)CN([C@@H](C)CO)C(=O)c2cc(NC(=O)Nc3ccc(F)cc3)ccc2O1,97.1,.,/,114.2,.,.,.
C[C@H]1CN([C@@H](C)CO)C(=O)Cc2cc(NC(=O)C3CCCCC3)ccc2O[C@H]1CN(C)Cc1ccccc1,.,.,.,/,/,/,/
COc1ccc(NC(=O)N2CCCCN3[C@H](CO)[C@@H](c4ccc(C#Cc5ccccc5)cc4)[C@@H]3C2)cc1,112,.,.,.,.,37,104
C[C@H]1CCCCO[C@H](CN(C)S(=O)(=O)c2cccs2)[C@@H](C)CN([C@@H](C)CO)C(=O)c2cc(NS(=O)(=O)c3ccccc3)ccc2O1,105,.,.,106,.,.,.
C[C@@H](O)C#Cc1ccc([C@@H]2[C@@H](CO)N3CCCCN(CC4CC4)C[C@H]23)cc1,.,.,.,/,/,/,/
C[C@H]1CN([C@@H](C)CO)C(=O)c2cc(NC(=O)Cc3cn(C)c4ccccc34)ccc2O[C@@H]1CN(C)Cc1ccncc1,?,.,.,.,.,.,30
COCC(=O)Nc1ccc2c(c1)C(=O)N(C)[C@@H]1CC[C@H](CC(=O)O)O[C@@H]1CO2,.,.,.,/,/,/,/
N#C[C@@H]1[C@@H](c2ccc(-c3ccccc3)cc2)[C@H](CO)N1C(=O)Cc1ccccc1,.,.,.,/,/,/,/
C[C@@H]1CCCCO[C@H](CN(C)S(=O)(=O)c2ccc(F)cc2)[C@@H](C)CN([C@@H](C)CO)C(=O)c2cc(NS(=O)(=O)c3ccc(Cl)cc3)ccc2O1,97,.,.,105,111,.,.
SMILES,T cruzi growth-1,Pf Dd2 growth,C diff growth,T cruzi growth-2,T cruzi growth-3,3T3 cytotox,3T3 cytotox 2
COc1ccc(C#Cc2ccc([C@@H]3[C@@H](CO)N4CCCCN(C(=O)Nc5ccccc5F)C[C@H]34)cc2)cc1,.,?,.,/,/,/,/
O=C(C[C@@H]1C=C[C@H](NC(=O)CCN2CCCCC2)[C@@H](CO)O1)NCc1ccc(Cl)c(Cl)c1,.,.,/,/,/,/,/
CC(C)(C)[S@@](=O)N1Cc2cc(C(=O)NCCc3ccncc3)nc(-c3cccc(-c4cccc(C#N)c4)c3)c2[C@H]1CCO,.,.,/,/,/,/,/
C[C@@H]1CN([C@@H](C)CO)C(=O)c2cc(NC(=O)C3CC3)ccc2O[C@@H]1CN(C)Cc1ccc2c(c1)OCO2,.,.,.,/,/,/,/
C[C@H]1CN([C@@H](C)CO)C(=O)c2cccc(NS(=O)(=O)c3cccs3)c2O[C@H]1CN(C)CC1CC1,.,.,.,/,/,/,/
N#C[C@@H]1[C@@H](c2ccc(C#Cc3ccccc3F)cc2)[C@H](CO)N1C(=O)C1CCC1,.,.,.,/,/,/,/
CCCNC(=O)N1[C@@H](C#N)[C@H](c2ccc(C#Cc3ccc(F)cc3)cc2)[C@@H]1CO,102.6,.,.,105.4,.,.,40.0
O=C(Nc1ccccc1F)N[C@H]1CC[C@H](CCNC(=O)C2CCC2)O[C@@H]1CO,/,.,.,/,/,/,/
CCS(=O)(=O)N1CCCCN2[C@H](C1)[C@H](c1ccc(-c3ccccc3)cc1)[C@@H]2CO,.,.,.,/,/,/,/
C[C@@H]1CCCCO[C@@H](CN(C)CC2CC2)[C@H](C)CN([C@H](C)CO)C(=O)c2cc(NC(=O)Nc3ccccc3)ccc2O1,.,.,/,/,/,/,/
CC(C)CC#Cc1cnc2c(c1)C(=O)N([C@@H](C)CO)C[C@@H](C)[C@H](CN(C)S(C)(=O)=O)O2,.,.,.,/,/,/,/
